Several values for one entry are separate records, joined by “and”; a condition that tells them apart may be missing. Equal entries are not always repeated. Activity calls are given as the source filed them. How the calls were made is not given here. Non-standard residues stand in square brackets, D forms with d. Residues, ends and D or L forms follow the SMILES beside them. Orn = NCCC[CH](N)C(=O)O

For this assay, the system named is Aerobactin synthetase IucA (Klebsiella pneumoniae hvKP1). Description: IucA enzyme inhibition, primary screen, biochemical, Spectrum library (AID 1346200).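 Further: 100% = wells without compound and 0% = wells lacking enzyme.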 To be noted: malachite green pyrophosphate, A620, at 8 µM, active compounds read low.
Consider `O=c1cc(-c2cc(O)c(O)c(O)c2)oc2cc(O)cc(O)c12`, for which the activity remaining was 101% (inactive). For the molecule `Cc1cccc(C)c1NC(=O)C1CCCCN1C` (stereo not given), the activity remaining was 123% (inactive).

With `CN1CCc2c(c3ccccc3n2Cc2ccccc2)C1`, the activity remaining is 116% (inactive). `CC(=O)OCC(=O)[C@@]12OC(C)(C)O[C@@H]1CC1C3C[C@H](F)C4=CC(=O)C=C[C@]4(C)[C@@]3(F)[C@@H](O)C[C@@]12C` (stereo not given in full): the activity remaining is 100% (inactive). As for `O=C(Oc1cc(OC(=O)c2ccccc2)c2c(c1)O[C@H](c1ccc(OC(=O)c3ccccc3)c(OC(=O)c3ccccc3)c1)[C@@H](OC(=O)c1ccccc1)C2)c1ccccc1`, the activity remaining was 106% (inactive). Then `OC[C@H]1O[C@@H](Oc2ccc(O)cc2)[C@H](O)[C@@H](O)[C@@H]1O`, with 115% (inactive); and `O=C(O[C@@H]1Cc2c(O)cc(O)cc2O[C@@H]1c1cc(O)c(=O)c2c(O)c(O)cc([C@H]3Oc4cc(O)cc(O)c4C[C@H]3OC(=O)c3cc(O)c(O)c(O)c3)c2c1)c1cc(O)c(O)c(O)c1`, with 108% (inactive). As for `CC(C)CC1NC(=O)C(CCCN)NC(=O)C(C(C)C)NC(=O)C(Cc2ccc(O)cc2)NC(=O)C(CCC(=O)O)NC(=O)C(CC(=O)O)NC(=O)C(Cc2ccccc2)NC(=O)C(Cc2ccccc2)NC(=O)C2CCCN2C(=O)C(Cc2ccccc2)NC1=O` (stereo not given) (cyclo(DEYV[Orn]LFPFF); configuration not given here), the figure is 113% (inactive). Take `COC(=O)C[C@@H]1C2(C)C(=O)[C@@H](CC3=C4CC(O)O[C@@H](c5ccoc5)[C@]4(C)CCC32)[C@H](O)C1(C)C` (stereo not given in full): the activity remaining is 128% (inactive).

With `Nc1ccc(S(=O)(=O)Nc2ccccn2)cc1`, the activity remaining is 97.8% (inactive). In the case of `NCCC(=O)N[C@@H](Cc1cnc[nH]1)C(=O)O`, the activity remaining is 106% (inactive).

For the molecule `CO[C@H]1C[C@H](O[C@H]2[C@H](C)[C@@H](OC3O[C@H](C)C[C@H](N(C)C)[C@H]3O)[C@@H](C)C[C@]3(CO3)C(=O)[C@H](C)[C@@H](O)[C@@H](C)[C@@H](C)OC(=O)[C@@H]2C)O[C@@H](C)[C@@H]1O` (stereo not given in full), the activity remaining was 107% (inactive). As to `CO/N=C(/C(=O)N[C@@H]1C(=O)N2C(C(=O)O)=C(COC(C)=O)CS[C@H]12)c1csc(N)n1`, the activity remaining is 117% (inactive). For `Cc1cc(C(C)(C)CC(C)(C)C)ccc1OCCOCC[N+](C)(C)Cc1ccccc1`, the activity remaining was 118% (inactive).

As for `Nc1ccc(C(=O)Oc2ccccc2)c(O)c1`, the activity remaining is 114% (inactive). Regarding `CC[C@H]1OC(=O)[C@H](C)[C@@H](O[C@H]2C[C@@](C)(OC)[C@@H](O)[C@H](C)O2)[C@H](C)[C@@H](O[C@@H]2O[C@H](C)C[C@H](N(C)C)[C@H]2O)[C@](C)(O)C[C@@H](C)CN(C)[C@H](C)[C@@H](O)[C@]1(C)O`, the activity remaining is 104% (inactive). As to `C[C@H](CCC(=O)O)[C@H]1CCC2C3C(CC[C@@]21C)[C@@]1(C)CC[C@@H](O)C[C@H]1C[C@H]3O` (stereo not given in full), the activity remaining is 101% (inactive). With `C=C(C)C1(O)OC(=O)C=C1OC` (stereo not given), the activity remaining was 124% (inactive).

In the case of `C[C@]12CC[C@H](O)CC1=CCC1C2CC[C@]2(C)C(=O)CCC12` (stereo not given in full), the activity remaining was 103% (inactive). Then `COc1cc(O)c(C(=O)/C=C/c2ccc(O)c(OC)c2)c(OC)c1`, with 77.4% (inactive); and `Cc1onc(-c2ccccc2)c1-c1ccc(S(N)(=O)=O)cc1`, with 103% (inactive). In the case of `O=C(O[C@@H]1Cc2c(O)cc(O)cc2O[C@@H]1c1cc(O)c(O)c(O)c1-c1c([C@H]2Oc3cc(O)cc(O)c3C[C@H]2O)cc(O)c(O)c1O)c1cc(O)c(O)c(O)c1`, the activity remaining is 119% (inactive). As for `CC(C)=CCc1c2c(c(O)c3c(=O)c(O)c(-c4ccccc4)oc13)C=CC(C)(C)O2`, the figure is 110% (inactive). With `O=c1c2ccccc2oc2ccccc12`, the activity remaining was 117% (inactive). For `CC(C)CCCC(C)[C@H]1CCC2C3CC=C4CC(=O)CC[C@]4(C)C3CC[C@@]21C` (stereo not given in full), the activity remaining is 113% (inactive). On to `CC1(C)C2CC[C@]3(C)C(C(=O)C=C4[C@@H]5C[C@@](C)(C(=O)O)CC[C@]5(C)CC[C@]43C)[C@@]2(C)CC[C@@H]1O` (stereo not given in full), for which the activity remaining was 126% (inactive).

As for `CN[C@@H]1C(O)[C@@H](O[C@@H]2[C@@H](O)[C@H](O[C@H]3OC(CN)=CC[C@H]3N)[C@@H](N)C[C@H]2N)OC[C@]1(C)O` (stereo not given in full), the activity remaining was 96.1% (inactive). Then `COc1ccc(/C=C/C(=O)O)cc1OC`, with 110% (inactive) and 92.7% (inactive). For the molecule `CCOC(=O)[C@H](CCc1ccccc1)N[C@H](C)C(=O)N1C2CCCCC2C[C@H]1C(=O)O` (stereo not given in full), the activity remaining was 119% (inactive). As for `CO[C@H]1/C=C/O[C@@]2(C)Oc3c(C)c(O)c4c(O)c(c5c(nc6cc(C)ccn65)c4c3C2=O)NC(=O)/C(C)=C\C=C\[C@H](C)[C@H](O)[C@@H](C)C(O)[C@@H](C)[C@H](OC(C)=O)[C@@H]1C` (stereo not given in full), the figure is 110% (inactive). For the molecule `COc1ccc2c3c1O[C@H]1C[C@@H](O)C=C[C@@]31CCN(C)C2`, the activity remaining was 103% (inactive). As for `O=c1c(O)cccc2cc(O)c(O)c(O)c12`, the activity remaining is 107% (inactive). Then `CCC(Cc1c(I)cc(I)c(N)c1I)C(=O)O` (stereo not given), with 103% (inactive). As for `O=c1c(O)c(-c2ccccc2)oc2cc(O)ccc12`, the figure is 100% (inactive); as for `C=CC(C1=CC(=O)C(OC)=CC1=O)c1ccccc1` (stereo not given), 113% (inactive). As for `OCC(O)CN1CCN(c2ccccc2)CC1` (stereo not given), the figure is 107% (inactive). `CCCCCC(O)C1C(=O)OC(C)C(O)/C=C/C=C/C=C/C=C/C=C(\C)C(O)CC(O)CC(O)CC(O)CC(O)CC(O)CC1O` (stereo not given): the activity remaining was 118% (inactive). `Cc1ncc([N+](=O)[O-])n1CCO`: the activity remaining was 75.6% (inactive). For `COc1cc(O)c2c(=O)cc(-c3ccc(OC)c(-c4c(O)cc(O)c5c(=O)cc(-c6ccc(O)cc6)oc45)c3)oc2c1`, the activity remaining was 118% (inactive).

With `CC(=O)Oc1cccc2c1C(=O)c1c(OC(C)=O)cc(C(=O)O)cc1C2=O`, the activity remaining is 102% (inactive).

(Values after PubChem BioAssay.)
